# MITF act = activators of MITF-driven TRPM1 promoter reporter, primary screen, cell-based, SK-MEL-5, luciferase, single point; SK-MEL-5 TRPM1-promoter luciferase, 24 h; % of positive control, neutral wells = 0; activation, % at 12.5 µM; 300,000 tested, 0.75% active; AID 588334, 2011;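 active = mean activation of at least 80% with every replicate also reaching 80%; inconclusive = mean reaches 80% but some replicate falls short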;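 note: 0% = neutral control wells and 100% = parthenolide positive control wells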
# Vif imaging = HIV Vif self-association inhibitors, primary screen, imaging, HEK293T, single point | 340,000 tested, 0.35% active | HEK293T cells, Vif self-association by quenched fluorescence, 24 h | AID 602346, 2012 | inhibition, % at 7.49 µM; in the data active = inhibition above about 50%, passing the limit was not always enough; inconclusive = no clear call, values can overlap the other calls; inactive = below about 31%
# esBAF inh = Bmi1 luciferase reporter increase in mESCs, primary screen, esBAF inhibitor project, mouse ES cells, Bmi1 luciferase knock-in, single point | 350,000 tested, 2% active | 24 h; 100% = twice the neutral-well signal | reporter increase, % at 12.5 µM; in the data active = activation above about 40%; inconclusive = no clear call, values can overlap the other calls;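 note: 0% = median of the plate's neutral control wells and 100% = double that signal; a rise in the Bmi1 reporter signal indicates esBAF inhibition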
# Glyco luc inh = increase of ERlucT glycosylation luciferase signal, primary screen, N-linked glycosylation inhibitor project, D54 ERlucT cells, luminescence, set 2 | 360,000 tested, 0.23% active | reporter increase, % at 12.5 µM | D54 ERlucT glycosylation luciferase reporter, 24 h; percent of 100 nM tunicamycin response | AID 588692, 2011;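 active = mean luciferase reporter signal, scaled so untreated is 0 and the glycosylation-blocking control 100, at or above a set limit in every replicate; inconclusive = mean reaches the limit but not every replicate does; inactive = mean below the limit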;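 note: luciferase carries N-glycosylation sites so blocking glycosylation raises the light; 0% = median of neutral control wells and 100% = median of 100 nM tunicamycin wells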
# PfHsp90 yeast 2 = growth inhibition of PfHsp90-expressing yeast, primary screen, antimalarial PfHsp90 inhibitor project, S. cerevisiae, BacTiter-Glo luminescence, single point, set 2 | BacTiter-Glo ATP, 48 h; yeast lacking PDR1 and PDR3 efflux regulators | inhibition, % at 9.4 µM | 310,000 tested, 0.32% active;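 active = every replicate shows inhibition above about 80%, whatever the replicate mean, limit read from the data; inconclusive = mean inhibition reaches the set limit but some replicate falls short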;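 note: 0% = DMSO neutral controls and 100% = 20 µM radicicol positive controls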
# Wnt act = Wnt/beta-catenin pathway activators, primary screen, cell-based, plate reader, single point. Wnt/beta-catenin reporter cell assay, activator. activation, % at 9.35 µM. 300,000 tested, 1.2% active; in the data active = activation above about 30%, passing the limit was not always enough; inconclusive = no clear call, values can overlap the other calls;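 note: 0% = neutral control wells and 100% = positive control wells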
# An asterisk follows results filed as active; i = inactive; ? = inconclusive; . = not tested or not shown. Most compounds without a hit are left out; they make up all but 3% or so of the library.
SMILES,MITF act,Vif imaging,esBAF inh,Glyco luc inh,PfHsp90 yeast 2,Wnt act
CC(=O)[C@@]1(O)Cc2c(O)c3c(c(O)c2[C@H](O[C@H]2C[C@H](N)[C@H](O)[C@H](C)O2)C1)C(=O)c1ccccc1C3=O,.,66.5*,-81.5,-13.1,.,25.2
CC(=O)/C=C/c1ccccc1Oc1c(F)c(F)nc(F)c1F,.,-12.9,-12.3,60.3*,-0.4,7.0
COCC#Cc1ccc2c(c1)O[C@H](CN(C)S(=O)(=O)c1cccc(F)c1)[C@H](C)CN([C@@H](C)CO)S2(=O)=O,.,.,2.6,.,.,.
COc1cc(C)ccc1OCc1cc(C(=O)N2CCCCCC2)no1,29.2,-8.1,25.7,0.3,3.0,9.3
CCCc1ccc(OCc2ccc(C(=O)N3CCSCC3)o2)cc1,39.4,-0.4,47.1*,3.2,-32.3,12.1
CCN(CC)c1ccc(NC(=O)c2cccnc2)cc1,57.5,.,31.9,1.2,0.5,37.1*
CCOC(=O)C(=Cc1ccc2c(c1)OCO2)c1ccccc1,-1.5,0.8,0.2,-2.4,.,-2.6
COc1cccc(C2Nc3ccccc3C(=O)N2c2ccc(F)cc2)c1O (stereo not drawn),100.8*,.,?,-1.1,17.7,19.0
Cc1cc(NC(c2cccnc2)c2ccc3cccnc3c2O)no1 (stereo not drawn),-56.5,-9.6,-31.1,-9.8,-16.1,2.2
CC(=O)Nc1nonc1NC(=O)c1ccc(C(C)(C)C)cc1,.,-3.8,32.3,-4.5,-4.2,55.0*
CC(=O)CC[N+](C)(C)C,9.3,3.9,.,4.3,7.7,-3.0
Cc1ccc(-c2cnc3ccccc3n2)cc1C,-15.9,-5.2,-32.7,-19.0,-2.9,40.2*
O=C(COC(=O)c1ccc(F)c(S(=O)(=O)N2CCCCC2)c1)NCc1ccc(F)cc1,7.6,.,-2.3,2.7,-5.0,40.4*
O=C(COc1ccc2c(-c3ccccc3)cc(=O)oc2c1)NC(Cc1c[nH]c2ccccc12)C(=O)O (stereo not drawn),8.8,21.3,-7.2,1.8,-22.9,-1.4
CCOc1nc2cnccc2n(CC(=O)Nc2ccc(C)c(C)c2)c1=O,6.8,-2.1,4.3,-1.4,-2.1,-1.2
Cc1cc(O)c(C(=O)/C=C/c2ccccc2)c(=O)o1,-5.6,0.9,26.6,-1.3,28.8,11.8
CCCc1ccc(OCc2ccc(C(=O)OC)o2)c(OC)c1,34.3,-8.0,43.1*,-2.8,.,19.4
C[C@H](CO)N1C[C@H](C)[C@H](CN(C)S(=O)(=O)c2cccs2)Oc2c(NS(=O)(=O)c3cn(C)cn3)cccc2C1=O,.,.,-4.3,.,.,.
C[C@@H]1CCCCO[C@@H](CN(C)S(=O)(=O)c2cn(C)cn2)[C@@H](C)CN([C@@H](C)CO)C(=O)c2cc(NC(=O)Nc3ccc4c(c3)OCO4)ccc2O1,.,.,58.2*,.,.,.
CC(C)(C)NC(=O)c1ccc(COc2ccccc2Br)o1,4.3,-0.3,0.2,2.0,-11.0,.
Cc1ccc(S(=O)(=O)Nc2ccccc2C(=O)NCC2CCCO2)cc1 (stereo not drawn),.,.,.,.,.,1.9
Fc1ccccc1-c1nc(-c2ccc(Cl)cc2)no1,45.5,9.5,49.1*,-6.1,-9.1,.
CCOc1ccc(-c2ccc(SCC(=O)NC3CCCCC3)nn2)cc1,94.5*,-3.0,?,-5.5,-4.5,20.4
O=C(C=P(c1ccccc1)(c1ccccc1)c1ccccc1)c1ccccc1-c1ccccc1C(=O)C=P(c1ccccc1)(c1ccccc1)c1ccccc1,-82.8,-17.2,.,0.5,145.4*,-5.5
CN(C)S(=O)(=O)c1ccc(C(=O)Nc2ccc(Cl)cc2)cc1,31.3,2.2,25.5,-1.6,3.0,9.7
SMILES,MITF act,Vif imaging,esBAF inh,Glyco luc inh,PfHsp90 yeast 2,Wnt act
Cc1ccccc1CSc1ccc2nnc(-c3ccccn3)n2n1,15.2,i,3.0,5.7,-1.9,-1.8
CC(C)NC(=O)N[C@H]1CC[C@@H](CCNC(=O)C2CCCC2)O[C@@H]1CO,.,.,4.5,.,.,.
CCn1cnc2cc(NCc3ccc(C)cc3)ccc21,119.0*,5.0,?,-3.4,-41.6,.
Fc1ccc(OCc2nc(-c3cccs3)no2)cc1,71.8,-6.0,?,-2.0,36.5,11.5
Cc1nn(-c2ccccc2)c(C)c1C(=O)OCC(=O)Nc1ccccc1F,100.2*,-3.1,36.5,-5.1,-12.2,43.7*
N#Cc1ccccc1OCC(=O)N(Cc1nnc(-c2ccccc2Cl)o1)C1CC1,4.9,1.9,.,-4.3,-21.4,1.7
Cc1cc(C(=O)Nc2c(C)nn(Cc3c(Cl)cccc3Cl)c2C)no1,-4.8,1.5,.,-10.9,-3.3,5.1
Nc1ccccc1-c1nc2ccccc2[nH]1,37.8,-9.1,35.4,2.4,-3.8,55.0*
O=C(Nc1ccc(N2CCCC2)cc1)c1cccc(Cl)c1,101.7*,12.7,-7.4,-15.0,-0.9,32.9*
O=C(Nc1ccc(-c2nc3ccccc3o2)cc1)c1cccnc1,31.9,.,50.1*,-3.0,-17.0,42.0*
COc1ccc(OCc2cc(C(=O)N3CCOCC3)no2)c(Cl)c1,?,-8.5,36.9,-6.4,-24.5,33.9*
Cc1nn(C)c(C)c1NC(=O)/C(C#N)=C\N(C)C,.,4.7,.,3.4,4.7,0.2
C[C@@H]1CN([C@@H](C)CO)C(=O)c2cccc(NC(=O)Nc3ccccc3)c2O[C@H]1CN(C)C(=O)Nc1ccc2c(c1)OCO2,.,.,61.3*,.,.,.
CC(=O)Nc1nonc1-c1nc2ccccc2n1C,11.4,79.7*,-8.1,2.1,-3.0,-1.5
COc1ccc(C(=O)NCc2ccc(-c3nc4ccccc4s3)cc2)cc1OC,72.6,-3.6,46.9*,-1.0,15.1,7.3
Cc1ccc2oc(=O)n(CCCOc3ccccc3)c2c1,.,-2.2,37.3,1.1,.,41.6*
O=C1C2C3C=CC(O3)C2C(=O)N1N=Cc1cccc2ccccc12 (stereo not drawn),11.0,3.3,45.9*,1.2,-6.6,-2.1
O=C(NCCN1CCOCC1)NC1(C(F)(F)F)Oc2ccc(Cl)cc2O1 (stereo not drawn),-3.8,-1.5,.,-10.0,7.5,1.0
CCCCNC(=O)CCC(=O)Nc1ccc2nc(N3CCOCC3)cc(C)c2c1,.,-12.5,43.1*,0.3,-17.7,14.4
Cc1cc(-c2nnc(CCC(=O)NCc3cccc(C(F)(F)F)c3)o2)no1,3.4,-3.5,11.8,2.7,1.5,-2.0
Cc1ccc(C)c(OCc2cc(C(=O)N3CCNC(=O)C3)no2)c1,13.1,-3.5,2.9,2.6,3.3,3.7
O=S(=O)(c1ccc2nc(COc3ccccc3)[nH]c2c1)N1CCOCC1,-8.3,-1.9,0.2,-1.2,1.3,.
O=C(COC(=O)/C=C/c1ccccc1)NCCC1=CCCCC1,10.1,4.2,.,1.2,28.9,-2.2
O=C(Nc1nccs1)c1ccc(N2CCOCC2)c([N+](=O)[O-])c1,63.8,-3.0,39.6,-5.7,14.6,42.6*
Cc1ccc(C(=O)NCCN2CCN(C(=O)c3ccc(C)c(C)c3)CC2)cc1C,-0.6,-0.8,-8.0,-0.4,9.5,-0.9
Cc1cc(C(=O)OCC(=O)N2CCOCC2)c(C)n1-c1ccccc1,24.9,6.2,18.6,-4.0,4.8,4.8

# From PubChem
